The results in this text go back to PubChem BioAssay.

Molecules are shown by their SMILES. Activity calls are given as the source filed them.

Test [1] concerns the target Albumin (Bos taurus) (UniProt P02769). Kind of test: bovine serum albumin binders on microarray, profiling panel, artefact control for SMM control protein annotation, biochemical, small-molecule microarray, Alexa647 label, 635/667 nm fluorescence (AID 1118).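 Further: score merges 667 nm emission intensity and signal-to-noise per printed compound spot.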 The note with it: BSA-A647 binding, fluorescence 635 nm, higher = more signal.
A short description of test [2]: small-molecule microarray binders of probe aXIP, primary screen, biochemical, NeuroSMM set, 635/667 nm fluorescence (AID 1119).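 Further: probe is the protein aXip251-270 applied at 1 µg/mL to compound-printed slides; binding of probe to printed compounds measured as 667 nm fluorescence plus signal to noise.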 The following applies: higher = more signal, called active from +8 up or from −8 down.
The nature of test [3]: small-molecule binders of probe aNOTCH3, primary screen, biochemical, small-molecule microarray, 635/667 nm fluorescence (AID 1120).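 Further: probe is a biotin-tagged antibody raised against NOTCH3 rather than NOTCH3 protein; score merges spot fluorescence near 667 nm with spot signal to noise.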 The note with it: higher = more signal.
A short description of test [4]: small-molecule binders of probe aNOTCH2, primary screen, biochemical, small-molecule microarray, 635/667 nm fluorescence (AID 1121).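 Further: score merges feature fluorescence read at 667 nm with its signal to noise.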 The following applies: higher = more signal.
For test [5], the target named is Carbonic anhydrase 2 (Homo sapiens) (UniProt P00918). Kind of test: CAII small-molecule binders, profiling panel, biochemical, small-molecule microarray, Alexa647-labelled CAII (AID 1122). The following applies: CAII-A647 binding fluorescence, higher = more signal.
The nature of test [6]: COS7 lysate on small-molecule microarray, probe aHis, 635 nm (AID 1123).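 Further: z-score combines 667nm fluorescence intensity with signal-to-noise per printed compound spot.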 The note with it: COS7 cell lysate, fluorescence, higher = more signal.
Test [7] can be described thus: compound binding in COS7 lysate, probe aLAP1, primary screen, cell lysate, small-molecule microarray (AID 1124).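 Further: lysate comes from COS7 cells expressing LAP1 and is applied at 0.3 µg/mL; score merges spot fluorescence near 667 nm with signal-to-noise over triplicate slides.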 The note with it: probe aLAP1, fluorescence, higher = more signal.
The test system of test [8] is Sam68 (KHDRBS1). Briefly: Sam68 small-molecule binders, primary screen, biochemical, small-molecule microarray, 635 nm fluorescence (AID 1125).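 Further: score merges 667 nm channel intensity with signal to noise over triplicate slides.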 The following applies: small-molecule microarray binding, higher = more signal.
Test [9] relates to Chordin-like protein 2 (CHRDL2). Briefly: CHRDL2 small-molecule binders, primary screen, biochemical, small-molecule microarray, 635 nm fluorescence (AID 1126).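 Further: printed compound slides probed with Chrdl2 protein at 4 µg/mL for 1 h at 4 C; score merges 667 nm emission intensity with signal to noise over three replicate slides.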 The following applies: small-molecule microarray binding, fluorescence 635 nm; higher = more signal.
Test [10] deals with Concanavalin-A (Canavalia ensiformis) (UniProt P02866). Kind of test: ConA small-molecule binders, primary screen, artefact control for SMM control protein annotation, biochemical, small-molecule microarray, Alexa647 label, 635 nm (AID 1127).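 Further: z combines 667 nm emission intensity with signal-to-noise across three replicate slides.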 The note with it: ConA-A647 binding fluorescence, higher = more signal.
Concanavalin-A (Canavalia ensiformis), sequence (P02866 whole entry, looked up): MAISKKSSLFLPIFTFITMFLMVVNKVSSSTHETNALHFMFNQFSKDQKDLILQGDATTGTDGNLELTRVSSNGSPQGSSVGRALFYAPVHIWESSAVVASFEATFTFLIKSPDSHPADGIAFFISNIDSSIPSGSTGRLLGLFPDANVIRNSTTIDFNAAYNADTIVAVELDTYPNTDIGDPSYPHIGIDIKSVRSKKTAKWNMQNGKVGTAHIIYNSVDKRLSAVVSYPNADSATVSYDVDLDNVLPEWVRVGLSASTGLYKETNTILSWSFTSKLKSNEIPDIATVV
The nature of test [11]: anti-His antibody binders, primary screen, artefact control for SMM control protein annotation, biochemical, small-molecule microarray, 635 nm fluorescence (AID 1128).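 Further: score merges feature fluorescence with signal-to-noise for each printed compound spot.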 The note with it: anti-His Alexa647 antibody binding, higher = more signal.
The test system of test [12] is Human papillomavirus type 1a E7 protein (residues 1-88). Kind of test: HPV1a E7 small-molecule binders, primary screen, biochemical, small-molecule microarray, residues 1-88, 635 nm (AID 1129). The note with it: small-molecule microarray binding, fluorescence 635 nm; higher = more signal.
For test [13], the target named is Focal adhesion kinase 1 (Homo sapiens) (UniProt Q05397). Kind of test: small-molecule microarray binders of FAK, primary screen, biochemical, 635/667 nm fluorescence, BSA, DTT (AID 1130).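 Further: composite of spot emission at 667 nm and signal to noise over triplicate slides.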 The following applies: PTK2 binding, 635 nm fluorescence, higher = more signal.
Focal adhesion kinase 1 (Homo sapiens), sequence (Q05397 whole entry, looked up): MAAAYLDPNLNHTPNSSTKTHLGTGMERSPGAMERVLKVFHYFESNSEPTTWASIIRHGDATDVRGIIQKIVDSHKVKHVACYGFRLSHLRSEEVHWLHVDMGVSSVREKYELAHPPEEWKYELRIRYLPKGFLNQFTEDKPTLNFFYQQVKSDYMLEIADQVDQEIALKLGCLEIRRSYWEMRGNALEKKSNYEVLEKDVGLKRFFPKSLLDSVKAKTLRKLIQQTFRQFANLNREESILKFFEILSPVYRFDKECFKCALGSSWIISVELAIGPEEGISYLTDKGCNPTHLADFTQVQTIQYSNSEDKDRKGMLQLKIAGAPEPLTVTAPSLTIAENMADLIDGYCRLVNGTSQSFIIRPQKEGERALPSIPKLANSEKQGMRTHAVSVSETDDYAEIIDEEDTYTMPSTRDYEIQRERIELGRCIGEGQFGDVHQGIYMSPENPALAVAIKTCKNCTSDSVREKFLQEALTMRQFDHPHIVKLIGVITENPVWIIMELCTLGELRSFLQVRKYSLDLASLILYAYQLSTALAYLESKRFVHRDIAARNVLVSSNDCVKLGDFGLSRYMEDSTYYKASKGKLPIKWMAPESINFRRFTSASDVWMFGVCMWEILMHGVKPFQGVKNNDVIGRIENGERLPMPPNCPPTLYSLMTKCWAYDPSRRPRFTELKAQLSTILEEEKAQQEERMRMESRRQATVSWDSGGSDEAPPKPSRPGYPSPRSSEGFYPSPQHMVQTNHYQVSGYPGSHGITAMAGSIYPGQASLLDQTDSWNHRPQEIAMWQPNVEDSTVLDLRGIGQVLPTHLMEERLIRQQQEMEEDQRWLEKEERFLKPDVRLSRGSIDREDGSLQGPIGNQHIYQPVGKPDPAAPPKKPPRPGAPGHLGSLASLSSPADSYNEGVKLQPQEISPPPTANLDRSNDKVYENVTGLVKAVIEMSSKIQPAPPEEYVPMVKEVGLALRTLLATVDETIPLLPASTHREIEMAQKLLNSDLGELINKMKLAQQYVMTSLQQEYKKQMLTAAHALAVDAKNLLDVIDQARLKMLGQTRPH
For test [14], the system named is Fibrinogen (Alexa647-labelled). Kind of test: fibrinogen binders on compound microarrays, profiling panel, artefact control for SMM control-protein annotation, biochemical, small-molecule microarray, 635/667 nm fluorescence (AID 1131).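 Further: z-score merges 667 nm fluorescence with per-spot signal-to-noise over triplicate slides.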 The note with it: fibrinogen-A647 binding fluorescence, higher = more signal.
The target in test [15] is Follistatin (Homo sapiens) (UniProt P19883). Kind of test: follistatin binders on small-molecule microarrays, primary screen, biochemical, small-molecule microarray, 635/667 nm fluorescence (AID 1132). The following applies: FST binding, 635 nm fluorescence, higher = more signal.
Follistatin (Homo sapiens), sequence (P19883 whole entry, looked up): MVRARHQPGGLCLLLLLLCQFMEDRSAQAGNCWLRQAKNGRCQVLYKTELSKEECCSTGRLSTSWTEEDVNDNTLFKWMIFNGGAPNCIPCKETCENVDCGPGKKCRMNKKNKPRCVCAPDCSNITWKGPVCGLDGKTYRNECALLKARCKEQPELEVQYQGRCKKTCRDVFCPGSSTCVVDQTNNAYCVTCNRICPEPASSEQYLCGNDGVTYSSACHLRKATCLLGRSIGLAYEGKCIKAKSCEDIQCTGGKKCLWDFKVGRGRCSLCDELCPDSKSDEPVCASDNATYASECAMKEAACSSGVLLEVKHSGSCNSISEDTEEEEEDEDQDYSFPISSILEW
Test [16] deals with Fibroblast growth factor 2 (Homo sapiens) (UniProt P09038). Kind of test: FGF2 binders on small-molecule microarrays, primary screen, biochemical, small-molecule microarray, 635/667 nm fluorescence (AID 1133). The following applies: small-molecule microarray binding, FGF2, fluorescence 635/667; higher = more signal.
Fibroblast growth factor 2 (Homo sapiens), sequence (P09038 whole entry, looked up): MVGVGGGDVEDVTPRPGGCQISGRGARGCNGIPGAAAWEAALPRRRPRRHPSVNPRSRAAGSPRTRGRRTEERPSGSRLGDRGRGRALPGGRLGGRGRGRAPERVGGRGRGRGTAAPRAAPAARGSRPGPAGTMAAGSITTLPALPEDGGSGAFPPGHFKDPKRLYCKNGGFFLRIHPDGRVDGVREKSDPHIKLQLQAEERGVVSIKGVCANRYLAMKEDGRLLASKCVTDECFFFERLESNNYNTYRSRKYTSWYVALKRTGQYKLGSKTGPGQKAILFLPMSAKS
The nature of test [17]: mitochondrial membrane potential change in A549 cells, profiling panel, cell-based, JC-1 fluorescence, basal, 24 h, 100 nL (AID 1138).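 Further: A549 lung adenocarcinoma cells under basal conditions with no added stimulus; test concentration not given here.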 The note with it: higher = more signal.
For test [18], the system named is Lefty1. Kind of test: Lefty1 binders on small-molecule microarrays, primary screen, biochemical, small-molecule microarray, 635/667 nm fluorescence (AID 1139). The following applies: small-molecule microarray binding, fluorescence 635/667; higher = more signal.
Test [19] has as its system wheat germ agglutinin (Triticum aestivum), Alexa647-labelled. Kind of test: wheat germ agglutinin binders on compound microarrays, profiling panel, artefact control for SMM control-protein annotation, biochemical, small-molecule microarray, 635/667 nm fluorescence (AID 1140).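 Further: score merges 667 nm feature emission with signal to noise over triplicate slides.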 The note with it: WGA-A647 binding, 635 nm fluorescence, higher = more signal.
In test [20] the target is Luciferin 4-monooxygenase (Photinus pyralis) (UniProt P08659). Kind of test: firefly luciferase enzyme inhibitors, primary screen, biochemical, luminescence, purified enzyme, 2006 set (AID 1141).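 Further: cell-free assay with purified firefly luciferase at 100 ng per well in PBS; test concentration not given here.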 The note with it: SteadyGlo luminescence, 30 min, higher = more signal, called active from +8 up or from −8 down.
Luciferin 4-monooxygenase (Photinus pyralis), sequence (P08659 whole entry, looked up): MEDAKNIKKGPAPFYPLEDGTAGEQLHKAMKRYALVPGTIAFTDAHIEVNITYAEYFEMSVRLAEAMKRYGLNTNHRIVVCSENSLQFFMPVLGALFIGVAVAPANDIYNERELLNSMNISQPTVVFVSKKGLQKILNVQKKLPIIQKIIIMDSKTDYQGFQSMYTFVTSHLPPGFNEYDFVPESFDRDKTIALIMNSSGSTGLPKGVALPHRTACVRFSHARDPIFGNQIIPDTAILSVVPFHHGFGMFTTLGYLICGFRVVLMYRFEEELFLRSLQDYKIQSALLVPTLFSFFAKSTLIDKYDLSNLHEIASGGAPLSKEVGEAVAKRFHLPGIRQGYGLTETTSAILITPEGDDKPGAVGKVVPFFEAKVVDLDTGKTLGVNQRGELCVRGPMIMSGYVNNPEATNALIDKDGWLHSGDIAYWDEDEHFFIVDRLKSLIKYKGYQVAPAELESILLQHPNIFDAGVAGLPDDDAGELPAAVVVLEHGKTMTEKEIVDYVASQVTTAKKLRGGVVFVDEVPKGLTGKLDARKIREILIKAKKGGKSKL

Albumin (Bos taurus), sequence (P02769 whole entry, looked up): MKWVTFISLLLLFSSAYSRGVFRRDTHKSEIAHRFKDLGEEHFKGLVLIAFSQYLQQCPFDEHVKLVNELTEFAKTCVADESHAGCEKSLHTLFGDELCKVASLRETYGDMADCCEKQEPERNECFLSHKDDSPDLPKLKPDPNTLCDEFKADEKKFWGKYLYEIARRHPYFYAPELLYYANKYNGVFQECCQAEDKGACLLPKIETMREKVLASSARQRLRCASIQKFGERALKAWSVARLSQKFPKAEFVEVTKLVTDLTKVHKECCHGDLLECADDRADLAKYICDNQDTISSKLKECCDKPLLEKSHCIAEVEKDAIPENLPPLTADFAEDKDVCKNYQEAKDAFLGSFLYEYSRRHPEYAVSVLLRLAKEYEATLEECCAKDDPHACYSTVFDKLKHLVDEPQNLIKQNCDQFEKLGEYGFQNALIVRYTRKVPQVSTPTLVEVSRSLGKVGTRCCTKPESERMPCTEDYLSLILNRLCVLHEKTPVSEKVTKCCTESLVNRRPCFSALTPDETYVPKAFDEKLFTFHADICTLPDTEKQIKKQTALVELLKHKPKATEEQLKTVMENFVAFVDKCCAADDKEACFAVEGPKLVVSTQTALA

Turning to `CC(C)[Si](C#CCCCC#N)(O[C@H](c1ccccc1)c1cn(Cc2ccccc2)nn1)C(C)C`, the composite z-score in [1] was 0.728; in test [3], 0.123; in [4], -0.174; in test [5], 0.249; in test [6] it was 0.691; in test [7], 0.272. The composite z-score in [8] was 1.16; in [9] it was 0.568; in [10] it was 0.536; in [11], 1.01; in test [12] it was 0.694; in test [13], -0.359. The composite z-score was found to be 0.534 in test [14]; 0.793 in test [15]; 0.725 in test [16]; 0.809 in test [18]; 0.235 in [19]. In addition, the composite Z-score in test [2] is -0.535 (inactive). Besides, the z-score is 0.408 in test [17] and -0.254 (inactive) in test [20].
Turning to `CCCC=C(CCC)[C@@H](NC(=O)C(C)(C)C)c1ccc(C(=O)OC)cc1`, the composite z-score in test [1] was found to be 0.991; in test [3], 0.25; in [4] it was 0.0199; in test [5], 0.441; in test [6], 2.76; in test [7] it was 0.103. The composite z-score in test [8] was 0.622; in test [9], -0.91; in test [10], 0.869; in test [11] it was 0.933; in test [12], 1.01; in [13], 0.451. Besides, the composite z-score in [14] is 0.972; in test [15] it was 0.156; in test [16] it was -0.764; in test [18], -0.947; in test [19] it was 0.995. In addition, the composite Z-score in test [2] was 0.29 (inactive). The z-score in test [17] is 2.85; in test [20] it was 1.91 (inactive).
For the compound `COc1cc2c(cc1O)C(C1CC1)N(C)CC2` (stereo not given), the composite z-score in [1] was 0.789; in [3] it was -0.257; in test [4] it was -0.19; in test [5], 0.902; in [6], -0.374; in test [7] it was -0.308. The composite z-score in [8] was -0.758; in test [9], -0.778; in test [10], -1.91; in [11], -1.19; in test [12], -2.06; in [13] it was -0.532. Also, the composite z-score in test [14] is -1.18; in test [15], -1.09; in test [16], -0.716; in test [18] it was -1.59; in test [19], -0.413. The composite Z-score in test [2] was -0.519 (inactive). For the same compound, the z-score in test [17] was 1.32; in test [20], -0.872 (inactive).
Consider `N#Cc1ccc(NN2C(C(O)c3ccc(Br)cc3)C=CC3C(=O)N(c4ccccc4)C(=O)C32)cc1` (stereo not given), for which the composite z-score amounted to 0.539 in test [1]; 0.43 in test [3]; 0.357 in test [4]; 0.721 in test [5]; 3.24 in [6]; 1.35 in test [7]. Besides, the composite z-score in test [8] was determined as 0.83; in test [9] it was 0.195; in test [10], 1.07; in [11] it was 1.28; in [12] it was 1.18; in [13], 0.633. In addition, the composite z-score is 0.561 in test [14]; 0.873 in test [15]; 0.127 in test [16]; -0.0682 in [18]; 1.49 in test [19]. Besides, in test [2], the composite Z-score was 0.718 (inactive). Also, the z-score in [17] is 0.494; in test [20], -0.517 (inactive).
With `CCOC(=O)[C@@H]1CCCCN1C(=O)C(=O)OC`, the composite z-score is 0.145 in test [1]; -0.0431 in test [3]; -0.274 in [4]; -0.177 in test [5]; 0.226 in test [6]; 0.193 in test [7]. Further, the composite z-score in [8] was 0.322; in [9], -0.0507; in test [10] it was 0.131; in test [11], 0.234; in test [12] it was 0.504; in test [13] it was 0.1. Moreover, the composite z-score in test [14] was -0.23; in test [15], 0.479; in test [16] it was 0.894; in test [18], 1.29; in [19] it was -0.48. Besides, the composite Z-score in test [2] was -0.587 (inactive). Besides, the z-score was -0.309 in test [17] and 0.0296 (inactive) in test [20].
`COC(=O)[C@@]1(Cc2ccc(OC)cc2)[C@H]2c3cc(C(=O)N(C)C)n(Cc4ccc(OC(F)(F)F)cc4)c3C[C@H]2CN1C(=O)c1ccccc1`: the composite z-score is 0.953 in [1]; 0.11 in [3]; 0.141 in test [4]; 0.822 in [5]; 1.74 in [6]; -0.0771 in [7]. Moreover, the composite z-score was -0.264 in test [8]; -0.899 in test [9]; -0.467 in test [10]; -0.399 in test [11]; 0.299 in test [12]; 1.14 in [13]. In addition, the composite z-score was 0.808 in test [14]; -0.295 in test [15]; -0.555 in test [16]; -0.878 in test [18]; 0.0102 in test [19]. For the same compound, the composite Z-score in test [2] is 0.255 (inactive). Besides, the z-score in test [17] is 0.517; in test [20], 0.86 (inactive).
As for `COc1ccccc1CN1C(=O)c2ccccc2[C@](Cc2ccccc2I)(C(=O)O)[C@@H]1c1ccc(CO)cc1`, the composite z-score in [1] is 0.76; in [3], 0.0961; in [4], -0.0238; in test [5], 0.328; in [6], 2; in test [7], 0.704. Besides, the composite z-score in [8] was found to be 1.27; in [9], 0.227; in [10] it was 1.18; in [11], 1.76; in test [12], 1.21; in test [13], 0.758. The composite z-score in test [14] turned out to be 0.809; in test [15], 1.26; in [16], 1.33; in [18] it was 0.74; in [19], 0.762. Moreover, the composite Z-score in test [2] was 0.114 (inactive). In addition, the z-score in test [17] is 0.227; in [20], -1.01 (inactive).
Regarding `CN1C2C=C(CCCO)C(C3C(=O)N(C(N)=O)C(=O)C32)C1C1CC1` (stereo not given), the composite z-score in test [1] is -0.0873; in [3] it was -0.272; in test [4] it was -0.14; in [5], 0.234; in [6], 0.043; in test [7], -0.182. In addition, the composite z-score in test [8] is 0.0346; in test [9], -0.0334; in [10], 0.31; in test [11] it was 0.352; in test [12] it was 0.186; in test [13], -0.158. The composite z-score in [14] is 0.481; in test [15], -0.0169; in test [16], -0.148; in [18], 0.145; in test [19], -0.123. Further, the composite Z-score in [2] was -1.14 (inactive). Also, the z-score is 0.771 in test [17] and -0.938 (inactive) in test [20].
